Experimental data reported in PubChem BioAssay.
A number with no mark means an inactive call. A call without a number means that no potency is given here. For part of these data: Potency and affinity values are given separately. Calls of active or inactive are those of the source. Unless noted, how the calls were made is not given here. Non-standard residues stand in square brackets, D forms with d. Residues, ends and D or L forms follow the SMILES beside them. *: point of attachment. Butanoyl(4-(4-HOPh)) = O=C(CCCc1ccc(O)cc1)*

Assays:
[1] = antimalarial activity against Dd2 strain (AID 2302;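 active means growth inhibition above 50% at the single 2 µM test dose, taken to imply half-maximal potency below 2 µM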); conditions: P. falciparum Dd2 in RBCs, LDH growth readout, 72 h; at 2 µM; active compounds read high
[2] = HepG2 cytotoxicity, primary screen, cytotoxicity control for P. falciparum antimalarial project, cell-based, ATP luminescence (AID 2303;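 active means inhibition above 50%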); conditions: HepG2 viability, 24-48 h, at 10 µM, active compounds read high
[3] = molecular target: L-lactate dehydrogenase (Plasmodium falciparum (isolate CDC / Honduras)) (UniProt Q27743); experiment: PfLDH activity inhibition – cell lysate, 3D7 strain, counter-screen for P. falciparum growth inhibition project (AID 2304); conditions: P. falciparum 3D7 crude extract, LDH APAD/NBT absorbance; at 2 µM; active compounds read high
[4] = inhibition of 3D7 malaria parasite growth – strain 3D7 (AID 2306); conditions: P. falciparum 3D7 erythrocytic growth, LDH absorbance, 72 h; at 2 µM; active compounds read high
[5] = molecular target: Calcium-dependent protein kinase 1 (Plasmodium falciparum (isolate 3D7)) (UniProt P62344); experiment: PfCDPK1 kinase inhibitors, biochemical, TCAMS library (AID 1159585; cut-off not given, nearly all actives have IC50 up to about 0.98 µM;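 further: inhibitors leave more ATP so luminescence rises with inhibition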); conditions: recombinant PfCDPK1, Kinase-Glo ATP depletion luminescence
[6] = molecular target: Plasmodium falciparum protein kinase 6 (PK6, PF3D7_1337100) (UniProt Q8IDW1); experiment: PfPK6 kinase inhibitors, biochemical, TCAMS library (AID 1159586); conditions: recombinant PfPK6, Kinase-Glo ATP depletion luminescence
[7] = molecular target: Protein kinase 7 (PK7), Plasmodium falciparum 3D7 (PF3D7_0213400) (UniProt Q7YTF7); experiment: inhibition of Plasmodium PK7 catalytic activity – biochemical, TCAMS antimalarial set, Kinase-Glo luminescence (AID 1159587); conditions: recombinant PfPK7, Kinase-Glo ATP depletion luminescence
[8] = molecular target: Calcium-dependent protein kinase 4 (Plasmodium falciparum (isolate 3D7)) (UniProt Q8IBS5); experiment: PfCDPK4 kinase inhibitors, biochemical, TCAMS library (AID 1159588; cut-off not given, nearly all actives have IC50 up to about 0.91 µM); conditions: recombinant PfCDPK4, Kinase-Glo ATP depletion luminescence
Chain of Calcium-dependent protein kinase 4 (Plasmodium falciparum (isolate 3D7)) (Q8IBS5 whole entry, looked up): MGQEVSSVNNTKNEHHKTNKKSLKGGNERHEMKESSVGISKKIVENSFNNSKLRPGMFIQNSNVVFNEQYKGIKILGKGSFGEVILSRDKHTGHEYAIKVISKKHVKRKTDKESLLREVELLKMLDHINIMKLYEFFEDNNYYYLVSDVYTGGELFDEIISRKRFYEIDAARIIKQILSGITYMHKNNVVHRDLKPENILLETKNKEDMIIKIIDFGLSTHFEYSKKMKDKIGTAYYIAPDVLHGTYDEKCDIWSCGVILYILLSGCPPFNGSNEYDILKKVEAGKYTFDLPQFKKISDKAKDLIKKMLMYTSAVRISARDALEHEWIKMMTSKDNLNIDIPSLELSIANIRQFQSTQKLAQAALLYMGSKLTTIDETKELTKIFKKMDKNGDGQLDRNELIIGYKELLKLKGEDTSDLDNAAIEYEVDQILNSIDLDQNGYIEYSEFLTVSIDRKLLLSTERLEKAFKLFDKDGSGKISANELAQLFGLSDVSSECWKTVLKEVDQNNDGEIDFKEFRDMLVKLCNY

Chain of Plasmodium falciparum protein kinase 6 (PK6, PF3D7_1337100) (Q8IDW1 1-305): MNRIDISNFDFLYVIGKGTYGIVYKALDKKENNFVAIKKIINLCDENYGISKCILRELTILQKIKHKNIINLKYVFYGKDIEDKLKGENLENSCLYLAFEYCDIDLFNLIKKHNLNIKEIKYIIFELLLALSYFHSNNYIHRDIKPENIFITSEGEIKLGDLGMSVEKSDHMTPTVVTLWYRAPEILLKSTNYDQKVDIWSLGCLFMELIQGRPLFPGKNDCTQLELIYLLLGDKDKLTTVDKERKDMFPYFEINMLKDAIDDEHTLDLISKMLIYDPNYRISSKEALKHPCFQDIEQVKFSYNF
Chain of Calcium-dependent protein kinase 1 (Plasmodium falciparum (isolate 3D7)) (P62344 whole entry, looked up): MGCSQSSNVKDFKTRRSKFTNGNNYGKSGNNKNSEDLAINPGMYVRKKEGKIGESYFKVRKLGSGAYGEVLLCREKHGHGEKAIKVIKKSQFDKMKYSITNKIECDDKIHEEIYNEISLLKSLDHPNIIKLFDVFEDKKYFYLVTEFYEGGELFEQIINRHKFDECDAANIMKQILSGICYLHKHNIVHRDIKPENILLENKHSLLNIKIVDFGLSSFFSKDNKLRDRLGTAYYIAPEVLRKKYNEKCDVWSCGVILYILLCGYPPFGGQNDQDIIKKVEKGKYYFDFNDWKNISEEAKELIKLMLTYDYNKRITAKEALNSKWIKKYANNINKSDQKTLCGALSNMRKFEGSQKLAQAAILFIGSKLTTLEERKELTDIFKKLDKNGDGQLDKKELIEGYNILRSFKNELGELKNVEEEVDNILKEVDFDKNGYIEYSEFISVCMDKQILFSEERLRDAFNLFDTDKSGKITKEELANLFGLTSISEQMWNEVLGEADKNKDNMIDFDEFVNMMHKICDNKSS
Chain of L-lactate dehydrogenase (Plasmodium falciparum (isolate CDC / Honduras)) (Q27743 whole entry, looked up): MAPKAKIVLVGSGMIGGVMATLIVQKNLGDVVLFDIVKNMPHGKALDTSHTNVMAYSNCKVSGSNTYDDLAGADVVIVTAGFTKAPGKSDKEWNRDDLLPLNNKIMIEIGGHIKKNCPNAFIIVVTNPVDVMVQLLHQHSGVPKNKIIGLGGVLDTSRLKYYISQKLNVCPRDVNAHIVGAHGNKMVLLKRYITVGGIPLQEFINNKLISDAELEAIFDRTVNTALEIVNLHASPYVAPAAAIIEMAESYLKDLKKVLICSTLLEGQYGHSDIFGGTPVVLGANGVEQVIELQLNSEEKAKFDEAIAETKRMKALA
Chain of Protein kinase 7 (PK7), Plasmodium falciparum 3D7 (PF3D7_0213400) (Q7YTF7 1-343): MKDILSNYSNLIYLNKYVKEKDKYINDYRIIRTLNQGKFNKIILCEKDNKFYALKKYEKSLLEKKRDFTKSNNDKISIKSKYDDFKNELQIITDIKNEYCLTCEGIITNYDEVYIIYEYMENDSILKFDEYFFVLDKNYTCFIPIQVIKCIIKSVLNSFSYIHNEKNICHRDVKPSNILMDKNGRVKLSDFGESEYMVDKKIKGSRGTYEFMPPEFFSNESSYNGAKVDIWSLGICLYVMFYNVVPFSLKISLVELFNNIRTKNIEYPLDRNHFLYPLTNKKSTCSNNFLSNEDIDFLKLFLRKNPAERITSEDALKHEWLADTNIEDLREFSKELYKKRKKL

| Compound | growth inhibition [1] | inhibition [2] | inhibition [3] [%] | growth inhibition [4] | outcome [5] | outcome [6] | outcome [7] | outcome [8] |
| --- | --- | --- | --- | --- | --- | --- | --- | --- |
| COc1ccc2nccc([C@@H](O)CN3CCC(NCc4cc5ccccc5cn4)CC3)c2n1 | 14% | 3% | -2 | 93% (active) | inactive | inactive | inactive | inactive |
| COc1ccc(NC(=O)CCNc2cc(C)nc(NCCc3ccccc3)n2)cc1 | 0% | 3% | -2 | 85% (active) | inactive | inactive | inactive | inactive |
| OC[C@H]1CCCN1CC#Cc1cc2c(Nc3ccc(OCc4cccc(F)c4)c(Cl)c3)ncnc2s1 | 6% | 13% | -2 | 89% (active) | inactive | inactive | inactive | inactive |
| O=C(Nc1ccc([N+](=O)[O-])cc1Cl)c1cc2ccccc2cc1O | 28% | 6% | 0 | 94% (active) | inactive | inactive | inactive | inactive |
| Cc1ccc(C(=O)Nc2ccc(C)c(OC3CCN(Cc4ccco4)C3)c2)cc1 (stereo not drawn) | 49% | 10% | 3 | 90% (active) | inactive | inactive | inactive | inactive |
| Cc1cc(OCC2CCN(c3ncc(C(=O)NC4CC4)cc3Cl)CC2)ccc1F | 96% (active) | 16% | 5 | 96% (active) | inactive | inactive | inactive | inactive |
| COc1ccc2nccc([C@@H](O)CN3CCC(NCc4ccc5c(c4)NC(=O)CS5)CC3)c2n1 | 34% | 1% | -3 | 101% (active) | inactive | inactive | inactive | inactive |
| CCC(C)c1ccc(NC(=O)c2ccc(S(=O)(=O)Nc3ccc(OC)c(N4CCN(CC5CC5)CC4)c3)cc2)cc1 (stereo not drawn) | 17% | 24% | -2 | 94% (active) | inactive | inactive | inactive | inactive |
| CC(=O)Nc1ccc(C(=O)NC2CCN(c3ccnc4cc(Cl)ccc34)C2)cc1 (stereo not drawn) | 100% (active) | 1% | -1 | 101% (active) | inactive | inactive | inactive | inactive |
| CCC(NC(=O)c1ccccc1NC(=O)c1ccc(C)cc1)C(=O)OC (stereo not drawn) | 86% (active) | -4% | 3 | 95% (active) | inactive | inactive | inactive | inactive |
| O=C(NCc1ccc2c(c1)OCO2)c1nn(CCN2CCC(N3CCCC3)CC2)cc1-c1ccc(Cl)c(Cl)c1 | 17% | 21% | -2 | 94% (active) | inactive | inactive | inactive | inactive |
| c1cc(Cc2ccc(Nc3c4ccccc4nc4ccccc34)cc2)cc(Nc2c3ccccc3nc3ccccc23)c1 | 100% (active) | 91% (active) | -5 | 100% (active) | inactive | inactive | inactive | inactive |
| CN1CCC(c2c[nH]c3ccc(NC(=O)Nc4ccc(-c5ccncc5)c(Cl)c4Cl)cc23)CC1 | 19% | 27% | -1 | 102% (active) | inactive | inactive | inactive | inactive |
| c1ccc(CNc2nc(NCCN3CCCCC3)nc3ccccc23)cc1 | 8% | 19% | -11 | 87% (active) | inactive | inactive | inactive | inactive |
| COc1ccc(CNCc2ccccc2)cc1-c1ccc(S(=O)(=O)NCCN2CCCC2)c(F)c1 | 42% | 29% | 5 | 87% (active) | inactive | inactive | inactive | inactive |
| CCOc1cc(C(=O)NC2CCN(Cc3ccccc3)C2)ccc1-c1nc2ccc(Cl)cc2[nH]1 (stereo not drawn) | 60% (active) | 7% | 6 | 98% (active) | inactive | inactive | inactive | inactive |
| CCCCNC(=O)[C@H](CC1CCCCC1)NC(=O)c1ccc(O)c(-c2cccc(C(F)(F)F)c2)c1 | 86% (active) | -8% | 0 | 98% (active) | inactive | inactive | inactive | inactive |
| O=C(Nc1cccc([N+](=O)[O-])c1)Nc1cccc(C(F)(F)F)c1 | 81% (active) | 0% | -8 | 92% (active) | inactive | inactive | inactive | inactive |

| Compound | growth inhibition [1] | inhibition [2] | inhibition [3] [%] | growth inhibition [4] | outcome [5] | outcome [6] | outcome [7] | outcome [8] |
| --- | --- | --- | --- | --- | --- | --- | --- | --- |
| CC(C)(C)Nc1nc(Nc2cccc([N+](=O)[O-])c2)nc(-n2ccnc2)n1 | 41% | 10% | -9 | 98% (active) | inactive | inactive | inactive | inactive |
| CCN1CCN(C(=O)NC(C(=O)N(C)Cc2ccc(-c3ccc(C(F)(F)F)cc3)cc2)c2cccs2)C(=O)C1=O (stereo not drawn) | 95% (active) | -5% | -1 | 99% (active) | inactive | inactive | inactive | inactive |
| O=C(NCC(=O)N1CCC[C@H]1C(=O)O)[C@@H](Cc1ccccc1)NC(=O)[C@@H]1CCCN1C(=O)CCCc1ccc(O)cc1 ({Butanoyl(4-(4-HOPh))}-P[dF]GP-OH) | 1% | 1% | 3 | 81% (active) | inactive | inactive | inactive | inactive |
| O=C(CCN(Cc1ccco1)c1nc(-c2ccc(F)cc2)nc2ccccc12)NC1CC1 | 54% (active) | -12% | 4 | 94% (active) | inactive | inactive | inactive | inactive |
| Brc1ccc(Nc2nc(NCC3CCCO3)c3ccccc3n2)cc1 (stereo not drawn) | 99% (active) | 13% | -3 | 100% (active) | inactive | inactive | inactive | inactive |
| Cc1c(Cc2ccc(F)cc2)c(Cl)nc2nc(N)nc(N)c12 | 1% | 66% (active) | -2 | 92% (active) | inactive | inactive | inactive | inactive |
| CCN(CC)C(=NCCCCCCN=C(NC(N)=NCc1ccc(Cl)cc1)N(CC)CC)NC(N)=NCc1ccc(Cl)cc1 | 100% (active) | 18% | -3 | 100% (active) | inactive | inactive | inactive | inactive |
| Cc1nc(C)c(CC(=O)Nc2cccc(-c3cccc(-c4nc5c(C)cccc5[nH]4)c3)c2)s1 | 35% | 43% | -6 | 92% (active) | inactive | inactive | inactive | inactive |
| O=C(Nc1ccc(Cl)cc1)c1ccc(CN2CCCN(CC3CCCCC3)CC2)cc1 | 42% | 48% | 0 | 92% (active) | inactive | inactive | inactive | inactive |
| COc1ccc2nc(C)cc(NCc3cccc4ccccc34)c2c1 | 72% (active) | 28% | -7 | 102% (active) | inactive | inactive | inactive | inactive |
| Cc1[nH]c(C)c(-c2ccc(OCc3cc(C(F)(F)F)cc(C(F)(F)F)c3)nc2)c(=O)c1Cl | 96% (active) | 19% | -1 | 98% (active) | inactive | inactive | inactive | inactive |
| CN(C)C(=O)c1ccc(CN(Cc2ccc3c(c2)OCCO3)Cc2ccc3c(c2)OCO3)cc1 | 95% (active) | -10% | 3 | 89% (active) | inactive | inactive | inactive | inactive |
| COc1cc2ccccc2cc1CNCCCCCCNCc1cc2ccccc2cc1OC | 24% | 98% (active) | 6 | 101% (active) | inactive | inactive | inactive | inactive |
| CCc1cn2c3c(cc(C(=O)N[C@@H](Cc4ccccc4)[C@H](O)CNC4CCCCC4)cc13)N(CC)S(=O)(=O)CC2 | 98% (active) | 8% | -5 | 98% (active) | inactive | inactive | inactive | inactive |
| COc1ccc2nccc([C@@H](O)CN3CCC(NC(=O)C(c4cc5ccccc5o4)N4CCN(c5ccccc5)CC4)CC3)c2c1 (stereo partly drawn) | 99% (active) | 19% | -2 | 99% (active) | inactive | inactive | inactive | inactive |
| Oc1ccc(Nc2nc(NCC3CCCO3)c3ccccc3n2)cc1 (stereo not drawn) | 57% (active) | 7% | 4 | 103% (active) | inactive | inactive | inactive | inactive |
| CCN(CC)CCN(Cc1ccc(-c2ccc(C(F)(F)F)cc2)cc1)C(=O)Cn1c(CCc2c(F)cc(F)cc2F)nc(=O)c2ccccc21 | 26% | 39% | 3 | 89% (active) | inactive | inactive | inactive | inactive |
| c1ccc(Oc2ccc(Nc3ccnc4cc(-c5ccc(CNCCN6CCOCC6)o5)ccc34)cc2)nc1 | 100% (active) | -7% | -2 | 101% (active) | inactive | inactive | inactive | inactive |
